According to PubChem BioAssay (NCI):
This is part of a sample that, as a whole, favours compounds with a hit. Of some 79,000 tested, about 15% had one in any assay. Values without a mark were called inactive. Activity calls are given as the source filed them. No stated cut-off is given here; in the data, active means growth inhibition above about 70%; inactive means the rest.

Legend:
[1] = NCI Yeast Anticancer Drug Screen. Data for the rad50 strain (AID 155);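 further: 0% = growth of vehicle-only cultures of the same strain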; conditions: S. cerevisiae rad50 strain growth inhibition, stronger effect = higher value
Procedure, shortened: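 Genetically altered yeast (DNA repair pathway); compound treatment; growth inhibition vs vehicle ctrl.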

[2] = NCI Yeast Anticancer Drug Screen. Data for the mec2-1 strain (AID 157); conditions: S. cerevisiae mec2-1 strain, stronger effect = higher value
Procedure, shortened: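 Cells of the genetically defined mec2-1 yeast strain are incubated with test compound. Inhibition of growth is calculated against vehicle-treated controls.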

[3] = NCI Yeast Anticancer Drug Screen. Data for the sgs1 mgt1 strain (AID 161);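 further: 0% = growth of cultures given vehicle only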; conditions: S. cerevisiae sgs1 mgt1 strain, stronger effect = higher value
Procedure, shortened: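 Mutant yeast exposed to compound; growth scored against vehicle-only wells.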

[4] = NCI Yeast Anticancer Drug Screen. Data for the cln2 rad14 strain (AID 165);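 further: 0% = growth equal to vehicle treated cultures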; conditions: S. cerevisiae cln2 rad14 strain, stronger effect = higher value
Procedure, shortened: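 The screen exposed genetically defined yeast (cln2 rad14) to test compounds and scored growth inhibition relative to vehicle-treated controls.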

[5] = NCI Yeast Anticancer Drug Screen. Data for the bub3 strain (AID 167); conditions: S. cerevisiae bub3 mutant strain, stronger effect = higher value
Procedure, shortened: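 Yeast carrying a defined mutation is treated with each compound, and growth is compared with that of vehicle-exposed cells to give inhibition.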

[6] = NCI Yeast Anticancer Drug Screen. Data for the mlh1 rad18 strain (AID 175); conditions: S. cerevisiae mlh1 rad18 strain growth inhibition, stronger effect = higher value
Procedure, shortened: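 Compound-treated yeast growth, normalised to vehicle controls. Strain bears defined DNA repair mutations.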

[7] = at 5.0 µM (retest, dose inferred, filed as 0.5)
[8] = at 50.0 µM (retest, dose inferred, filed as 5.0)

CCC[CH2][Ge]([CH2]CCC)([CH2]CCC)[O]C(=O)C(OC(C)=O)c1ccccc1 (stereo not given)
growth inhibition [1, 7]: 95% (active)
growth inhibition [1, 8]: 95% (active)
growth inhibition ([1]; at 50.0 µM): 78% (active)
growth inhibition [2, 7]: 85% (active)
growth inhibition [2, 8]: 85% (active)
growth inhibition ([2]; at 50.0 µM): 75.2% (active)
growth inhibition [3, 7]: 98% (active)
growth inhibition [3, 8]: 98% (active)
growth inhibition ([3]; at 50.0 µM): 86% (active)
growth inhibition [4, 7]: 55%
growth inhibition [4, 8]: 55%
growth inhibition ([4]; at 50.0 µM): 71% (active)
growth inhibition [5, 7]: 62%
growth inhibition [5, 8]: 62%
growth inhibition ([5]; at 50.0 µM): 85% (active)
growth inhibition [6, 7]: 87% (active)
growth inhibition [6, 8]: 87% (active)
growth inhibition ([6]; at 50.0 µM): 79.5% (active)

COc1cc(C2CC(C)(OC)Oc3cc4c(cc32)OCO4)cc(OC)c1O (stereo not given)
growth inhibition [1, 7]: 1%
growth inhibition [1, 8]: 55%
growth inhibition ([1]; at 50.0 µM): 14.9%
growth inhibition [2, 7]: 2%
growth inhibition [2, 8]: 16%
growth inhibition ([2]; at 50.0 µM): -5.5%
growth inhibition [3, 7]: -3%
growth inhibition [3, 8]: 50%
growth inhibition ([3]; at 50.0 µM): 28.8%
growth inhibition [4, 7]: 12%
growth inhibition [4, 8]: 37%
growth inhibition ([4]; at 50.0 µM): 4.55%
growth inhibition [5, 7]: 10%
growth inhibition [5, 8]: 55%
growth inhibition ([5]; at 50.0 µM): -2.1%
growth inhibition [6, 7]: 0%
growth inhibition [6, 8]: 63%
growth inhibition ([6]; at 50.0 µM): 31.2%

CCN(CC)CCNc1c(O)cc(C)c2sc3ccccc3c(=O)c12
growth inhibition [1, 7]: 18%
growth inhibition [1, 8]: 95% (active)
growth inhibition ([1]; at 50.0 µM): 98.5% (active)
growth inhibition [2, 7]: 10%
growth inhibition [2, 8]: 94% (active)
growth inhibition ([2]; at 50.0 µM): 99% (active)
growth inhibition [3, 7]: 7%
growth inhibition [3, 8]: 98% (active)
growth inhibition ([3]; at 50.0 µM): 98.8% (active)
growth inhibition [4, 7]: 11%
growth inhibition [4, 8]: 84% (active)
growth inhibition ([4]; at 50.0 µM): 96.8% (active)
growth inhibition [5, 7]: 3%
growth inhibition [5, 8]: 84% (active)
growth inhibition ([5]; at 50.0 µM): 97.2% (active)
growth inhibition [6, 7]: 2%
growth inhibition [6, 8]: 96% (active)
growth inhibition ([6]; at 50.0 µM): 98.3% (active)

O=C1c2ccccc2C2N1CCCN2C(=O)c1sc2ccccc2c1Cl (stereo not given)
growth inhibition [1, 7]: 49%
growth inhibition [1, 8]: 98% (active)
growth inhibition ([1]; at 50.0 µM): 90% (active)
growth inhibition [2, 7]: 30%
growth inhibition [2, 8]: 99% (active)
growth inhibition ([2]; at 50.0 µM): 92% (active)
growth inhibition [3, 7]: 29%
growth inhibition [3, 8]: 99% (active)
growth inhibition ([3]; at 50.0 µM): 92.8% (active)
growth inhibition [4, 7]: 28%
growth inhibition [4, 8]: 96% (active)
growth inhibition ([4]; at 50.0 µM): 90.3% (active)
growth inhibition [5, 7]: 35%
growth inhibition [5, 8]: 98% (active)
growth inhibition ([5]; at 50.0 µM): 92% (active)
growth inhibition [6, 7]: 44%
growth inhibition [6, 8]: 98% (active)
growth inhibition ([6]; at 50.0 µM): 90.5% (active)

COc1ccc(C2COc3cc(OC(C)=O)c(OC(C)=O)cc3C2)cc1 (stereo not given)
growth inhibition [1, 7]: -1%
growth inhibition [1, 8]: 93% (active)
growth inhibition ([1]; at 50.0 µM): 96.1% (active)
growth inhibition [2, 7]: 2%
growth inhibition [2, 8]: 95% (active)
growth inhibition ([2]; at 50.0 µM): 95.9% (active)
growth inhibition [3, 7]: 1%
growth inhibition [3, 8]: 93% (active)
growth inhibition ([3]; at 50.0 µM): 95% (active)
growth inhibition [4, 7]: 4%
growth inhibition [4, 8]: 93% (active)
growth inhibition ([4]; at 50.0 µM): 94.9% (active)
growth inhibition [5, 7]: 24%
growth inhibition [5, 8]: 96% (active)
growth inhibition ([5]; at 50.0 µM): 97.1% (active)
growth inhibition [6, 7]: -3%
growth inhibition [6, 8]: 94% (active)
growth inhibition ([6]; at 50.0 µM): 96.6% (active)
